Reference: PubChem BioAssay

Key:
[1] = system: Human papillomavirus type 1a protein E7 (residues 44-93); assay: HPV1a E7 fragment binders on microarrays, primary screen, biochemical, small-molecule microarray, residues 44-93, 635 nm fluorescence (AID 1108); details: small-molecule microarray binding, fluorescence 635 nm; higher = more signal;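 further: E7 fragment applied at 1 µg/mL in TBST for 1 h at 4 C; score combines spot fluorescence with its signal to noise ratio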
[2] = modulators of HCV replicon luciferase signal, primary screen, HCV replication inhibitor project, Huh7 cells, luciferase reporter (AID 1109); details: 48 h, higher = more signal;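 further: huh7 hepatoma cells harbouring a luciferase neomycin HCV replicon reporter; luciferase luminescence as measure of HCV replicon replication; test concentration not given here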
[3] = biological target: Left-right determination factor 2 (Homo sapiens) (UniProt O00292); assay: LEFTY2 binders on small-molecule microarrays, primary screen, biochemical, small-molecule microarray, 635 nm fluorescence scan (AID 1110); details: LEFTY2 binding, higher = more signal
[4] = biological target: Calmodulin-1 (Homo sapiens) (UniProt P0DP23); assay: CALM1 binders on microarrays, EGTA buffer, profiling panel, biochemical, small-molecule microarray, Cy5-labelled CALM1 (AID 1111); details: Cy5-CALM1 binding fluorescence, higher = more signal;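 further: labelled calmodulin applied in Tris saline Tween buffer holding calcium plus EGTA and DTT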
[5] = biological target: Calmodulin-1 (Homo sapiens) (UniProt P0DP23); assay: calcium-bound CALM1 binders on microarrays, profiling panel, artefact control for SMM control-protein annotation, biochemical, small-molecule microarray, Cy5-labelled CALM1, plus calcium (AID 1112); details: Cy5-CALM1 binding fluorescence, higher = more signal;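 further: score merges spot fluorescence with signal to noise from triplicate slides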
[6] = small-molecule microarray binders of probe aWnt5a, primary screen, biochemical, biotinylated probe, 635/667 nm fluorescence (AID 1113); details: higher = more signal;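 further: score merges 667 nm fluorescence intensity with signal-to-noise per printed feature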
[7] = small-molecule microarray binders of probe aShh, primary screen, biochemical, biotinylated probe, 635/667 nm fluorescence (AID 1114); details: higher = more signal;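 further: probe is biotin-labelled aShh protein from a stem cell growth factor screen; measures binding of labelled protein to compounds printed on the slide; score merges feature fluorescence at 667 nm with signal-to-noise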
[8] = small-molecule microarray binders of probe aNog, primary screen, biochemical, biotinylated probe, 635/667 nm fluorescence (AID 1115); details: higher = more signal;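 further: probe is biotinylated aNog protein used at 0.15 µg/mL for 1 h at 4 C; z-score combines 667 nm fluorescence of each spot with its signal to noise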
[9] = biological target: Torsin-1A-interacting protein 1 (Homo sapiens) (UniProt Q5JTV8); assay: LAP1 binders from COS7 cell lysate, primary screen, small-molecule microarray, 635/667 nm fluorescence (AID 1116); details: COS7-hLAP1 lysate binding, 635 nm fluorescence, higher = more signal
[10] = biological target: Alpha-bungarotoxin (Bungarus multicinctus) (UniProt P60615); assay: alpha-bungarotoxin binders on microarray, profiling panel, artefact control for SMM control protein annotation, biochemical, small-molecule microarray, Alexa647 label, 635/667 nm fluorescence (AID 1117); details: alpha-BTX-A647 binding fluorescence, higher = more signal
Sequence of Alpha-bungarotoxin (Bungarus multicinctus) (P60615 whole entry, looked up): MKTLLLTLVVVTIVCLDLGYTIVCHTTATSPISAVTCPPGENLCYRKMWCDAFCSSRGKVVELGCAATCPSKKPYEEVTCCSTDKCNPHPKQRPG

Sequence of Left-right determination factor 2 (Homo sapiens) (O00292 whole entry, looked up): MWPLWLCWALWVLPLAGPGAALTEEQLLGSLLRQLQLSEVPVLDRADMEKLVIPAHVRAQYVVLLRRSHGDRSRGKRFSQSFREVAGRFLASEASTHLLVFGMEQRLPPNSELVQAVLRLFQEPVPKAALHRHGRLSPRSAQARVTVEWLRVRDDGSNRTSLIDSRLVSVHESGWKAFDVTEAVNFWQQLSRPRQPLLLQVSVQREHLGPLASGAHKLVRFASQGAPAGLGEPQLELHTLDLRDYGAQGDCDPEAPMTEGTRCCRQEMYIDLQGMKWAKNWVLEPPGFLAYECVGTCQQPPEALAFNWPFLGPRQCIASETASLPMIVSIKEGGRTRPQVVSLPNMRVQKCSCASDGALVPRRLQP
Sequence of Torsin-1A-interacting protein 1 (Homo sapiens) (Q5JTV8 whole entry, looked up): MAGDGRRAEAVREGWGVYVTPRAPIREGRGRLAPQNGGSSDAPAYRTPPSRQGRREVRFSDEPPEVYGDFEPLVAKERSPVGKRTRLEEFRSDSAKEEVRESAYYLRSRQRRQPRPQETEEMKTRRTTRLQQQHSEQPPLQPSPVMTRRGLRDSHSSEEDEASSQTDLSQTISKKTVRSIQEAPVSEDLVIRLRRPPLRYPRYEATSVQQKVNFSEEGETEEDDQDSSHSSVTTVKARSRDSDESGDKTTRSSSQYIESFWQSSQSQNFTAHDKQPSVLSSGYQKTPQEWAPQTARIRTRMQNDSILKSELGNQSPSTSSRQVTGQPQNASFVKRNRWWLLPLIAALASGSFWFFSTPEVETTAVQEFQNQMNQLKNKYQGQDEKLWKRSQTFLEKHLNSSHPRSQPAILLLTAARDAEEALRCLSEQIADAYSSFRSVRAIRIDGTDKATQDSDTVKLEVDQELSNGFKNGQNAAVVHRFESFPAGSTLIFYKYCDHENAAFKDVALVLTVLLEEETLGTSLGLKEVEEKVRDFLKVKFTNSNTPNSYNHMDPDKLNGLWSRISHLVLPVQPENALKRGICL

Row | SMILES | composite z-score [1] | z-score [2] | composite z-score [3] | composite z-score [4] | composite z-score [5] | composite z-score [6] | composite z-score [7] | composite z-score [8] | composite z-score [9] | composite z-score [10]
1 | CC(=O)N1CC(C(O)C2C=CC3C(=O)NC(=O)C3N2Nc2ccc(Cl)cc2Cl)c2ccccc21 (stereo not given) | 0.759 | -0.819 | -0.138 | 1.18 | 0.789 | 0.0437 | 0.806 | 1.5 | 0.033 | 0.869
2 | O=C1C2C=CC(C(O)c3ccc4c(c3)OCO4)N(Nc3ccccc3)C2C(=O)N1c1ccccc1 (stereo not given) | 1.36 | -0.631 | -0.127 | 1.36 | 0.174 | -0.0286 | -0.0904 | 1.69 | 0.722 | 1.05
3 | COC(=O)[C@@]1(Cc2ccc(F)cc2)[C@H]2c3cc(C(=O)N(C)C)n(Cc4c(CO)[nH]cc(C)c4=O)c3C[C@H]2CN1C(=O)c1ccccc1 | -0.275 | -0.573 | -0.104 | 0.263 | -0.184 | 0.0375 | 0.649 | 1.38 | 1.16 | 0.0084
4 | CCOC(=O)C=Cc1cc(F)ccc1O | 0.261 | -1.36 | -0.251 | -0.297 | -0.352 | -0.0462 | 0.0469 | -0.181 | -0.207 | 0.0531
5 | C=CCC(OC(C)=O)[C@@H]1[C@@H](N(Cc2cccc3ccccc23)C(=O)c2cccc3ccccc23)c2cc(OCCCO)ccc2N1C(=O)c1ccc2ccccc2c1 (stereo not given in full) | 0.475 | -0.351 | 0.156 | -0.0677 | 0.476 | -0.0748 | 0.0494 | 0.185 | 0.184 | 0.0426
6 | C=C[C@@H](OC)[C@H](OC(=O)Nc1ccc(SC)cc1)c1ccc(OCCO)cc1 | 1.44 | 0.462 | 0.0128 | 0.469 | -0.0827 | -0.0735 | 0.0639 | 0.36 | 1.03 | 1.36
7 | CN1C(=O)C2C(C1=O)C1C=C(CCCO)C2C(C2CC2)N1Cc1cc2c(cc1Br)OCO2 (stereo not given) | 0.295 | -0.734 | 0.285 | 0.508 | 0.724 | -0.0462 | 0.0893 | 1.21 | 1.33 | 1.58
8 | CCOC(=O)C1=C[C@@H](C(C)(C)C)N(S(=O)(=O)c2ccc(C)cc2)[C@H]1c1ccccc1 | 0.834 | -2.05 | 0.561 | 1.99 | 0.838 | 0.0873 | 0.0469 | 0.109 | 1.26 | 1.11
9 | C=C/C=C/[C@@H]1C(=C)CN([C@@H](Cc2ccccc2)C(=O)OC)[C@H]1[C@@H](O)Cc1ccccc1 | 1.17 | -0.622 | 0.201 | 0.241 | -0.547 | -0.107 | -0.138 | 0.0924 | 0.309 | 0.325
10 | C=CCN1C(=O)[C@@]2(O[C@@H](CCO)[C@H]([Si](C)(C)c3ccc(OC)cc3)[C@H]2C)c2cc(N3CCOC3=O)ccc21 | 1.31 | -4.84 | -0.135 | 0.278 | 0.444 | -0.0981 | -0.243 | -0.0239 | 0.878 | 0.105
11 | CCOC(=O)C=Cc1ccccc1O | 1.22 | -2.36 | 0.233 | -0.166 | -0.72 | -0.0462 | 0.151 | -0.0381 | 0.0446 | 0.377
12 | CCOC(=O)C[C@H]1[C@H](OC(=O)c2ccccc2-c2ccccc2)[C@@H](NC(=O)c2ccc3ccccc3n2)c2cc(OCCCO)ccc2N1C(=O)c1ccccc1 | 1.29 | -1.7 | 0.487 | -0.0187 | -0.457 | -0.0519 | -0.248 | -0.347 | 0.291 | 0.414
13 | COC(=O)[C@@]1(Cc2ccc(F)cc2)[C@H]2c3cc(C(=O)N4CCCC4)n(CC4CC4)c3C[C@H]2CN1C(=O)c1ccccc1 | 1.39 | -1.94 | 1.29 | 2.43 | 0.701 | 0.0139 | 0.184 | 1.96 | 1.22 | 1.33
14 | O=C(O)[C@@H]1C[C@@H]2C(=O)N3CCC[C@H]3C(=O)N2[C@@H]1c1cccc(OCCO)c1 | 1.49 | -0.444 | 1.56 | 1.69 | 0.815 | 0.94 | 2.65 | 3.05 | 3.85 | 2.99
15 | C=C(/C(=C/C[C@H](OC(=O)c1ccncc1)c1cccc(OCCO)c1)c1cnc2ccccc2c1)C(C)C | 0.589 | -4.47 | 0.67 | 0.127 | -0.412 | -0.0236 | -0.0011 | 0.0215 | 2.85 | 3.56
16 | CN1C(=O)C2C=CC(C(O)c3ccc(F)cc3)N(NC(=O)OC(C)(C)C)C2C1=O (stereo not given) | 1.36 | -0.428 | -0.205 | 0.989 | 0.469 | -0.109 | 0.265 | 1.12 | -0.102 | 0.613
17 | C=CCN1C(=O)[C@]2(O[C@H](CCO)[C@@H]([Si](C)(C)c3ccc(OC)cc3)[C@@H]2C)c2cc(NC(=O)c3ccc(OC)cc3)ccc21 | 1.12 | -5.1 | 0.391 | 0.0503 | 0.631 | -0.102 | -0.0553 | -0.0184 | 0.336 | 0.732
18 | CC1CC/C=C\[C@H]2OC34C=CCN(CCN5CCOCC5)C(=O)[C@H]3N(C(C)CO)C(=O)[C@@H]4C2C(=O)O1 (stereo not given in full) | 0.523 | -0.91 | -0.536 | -0.666 | -1.4 | -0.199 | 0.147 | -0.373 | -0.719 | -0.807
19 | C=CCC(OC(C)=O)[C@@H]1[C@@H](N(Cc2ccc(-c3ccccc3)cc2)C(=O)c2ccc(C)cc2)c2cc(OCCCO)ccc2N1C(=O)Cc1ccc2ccccc2c1 (stereo not given in full) | -0.579 | -0.588 | -0.0611 | -0.117 | 0.53 | -0.0794 | -0.349 | 0.0127 | 1.68 | 0.0941
20 | O=C1[C@@]23C=C(Br)[C@H](C[C@@H]2COC3)[C@@]12CO2 | 0.368 | -2.52 | 0.531 | -0.293 | -0.87 | -0.102 | -0.0396 | -0.172 | 0.245 | 0.53
21 | COc1ccc(C(O)C2C=CC3C(=O)N(c4ccccc4)C(=O)C3N2Nc2ccccc2)cc1 (stereo not given) | 1.39 | -0.454 | -0.13 | 0.553 | 0.147 | 0.0102 | -0.0243 | 0.36 | 0.272 | 2.13
22 | C=CCC(OC(C)=O)[C@@H]1[C@@H](N(Cc2cccc3ccccc23)C(=O)Cc2ccc(F)cc2)c2cc(OCCCO)ccc2N1C(=O)c1ccc(-c2ccccc2)cc1 (stereo not given in full) | -0.658 | -1.09 | -0.197 | -0.573 | 0.992 | -0.236 | -0.0035 | 0.0812 | 0.171 | -0.395
23 | COC(=O)[C@@]1(Cc2ccc(OC)cc2)[C@H]2c3cc(C(=O)N4CCCC4)n(Cc4ccc(S(C)(=O)=O)cc4)c3C[C@H]2CN1C(=O)c1ccccc1 | 0.918 | -0.887 | -0.0914 | 2.06 | 0.955 | 0.108 | 0.883 | -0.121 | 1.05 | 0.448
24 | C=C(C)[C@@H]1CC=C(C(O)C2C=CC3C(=O)N(c4ccccc4)C(=O)C3N2Nc2ccc(C#N)cc2)CC1 (stereo not given in full) | 1.47 | -0.768 | 0.0506 | 1.75 | 0.424 | -0.0431 | 0.0469 | 1.5 | -0.243 | 1.92
25 | CCOC(=O)C1=C[C@@H](C(C)(C)C)N(S(=O)(=O)c2ccc(C)cc2)[C@H]1c1ccc(C)cc1 | 0.974 | -1.04 | 0.424 | 1.81 | -0.0354 | 0.0479 | -0.0709 | 1.27 | 0.229 | 1.11
26 | CC(C)C[C@@H]1NC(=O)[C@H]2C[C@@H](C(=O)NCCCCCN)[C@@H](c3cccc(OCCO)c3)N2C1=O | -1.01 | 0.335 | -0.0189 | 0.331 | 0.422 | -0.103 | -0.138 | -0.157 | 2.08 | 1.03
27 | COC(=O)[C@@]1(Cc2ccc(OC)cc2)[C@H]2c3cc(C(=O)N4CCCC4)n(Cc4cc(C)n(C)n4)c3C[C@H]2CN1C(=O)c1ccccc1 | 0.712 | -1.38 | 0.78 | 1.46 | 0.81 | 0.23 | 0.4 | 0.352 | 1.21 | 0.769
